Measurements reported in the supplement of paper PMC10849652.
Targets with a hit are over-represented here; the source holds about 8,800 in all. About 0.5% of all pairs of compound and target were hits. Values without a mark were called inactive.

How the values were obtained:
Assay in all cases: log2 fold change, soluble protein after heating vs DMSO (PISA); higher = thermal stabilisation; K562 lysate, 10 uM; active = over 0.2 and 3.5 SD of the protein, either way, in both replicates (recomputed)
[1] = compound: Cc1cn(-c2cc(NC(=O)c3ccc(C)c(Nc4nccc(-c5cccnc5)n4)c3)cc(C(F)(F)F)c2)cn1 [nilotinib]
Outline: (§1)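 Soluble protein was defined as the supernatant remaining after 21,000xg for 90 min, following pooling of heated aliquots and adjustment to 0.5% NP-40 at 4°C. Before that, crude K562 extract at 1 mg/mL protein in PBS pH 7.4 with 1 mM MgCl2 was treated with 10 μM compound for 30 min and heated for 3 min across 48°C-58°C. Quantification used TMTpro 16plex LC-MS/MS with channel sums equalised, and values are log-two fold changes in thermal stability relative to solvent controls from duplicates.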

[2] = compound: Cc1nc(Nc2n[nH]c3c2CN(C(=O)N[C@H](CN(C)C)c2ccccc2)C3(C)C)c2sccc2n1
Outline: as §1

[3] = compound: Cc1nc(Nc2ncc(C(=O)Nc3c(C)cccc3Cl)s2)cc(N2CCN(CCO)CC2)n1 [dasatinib]
Outline: as §1

[4] = compound: Cc1ncc(-c2ccnc(Nc3ccc(S(C)(=O)=O)cc3)n2)n1C(C)C
Outline: as §1

[5] = compound: Cn1cc(-c2ccc3c(c2)CCN3C(=O)Cc2cccc(C(F)(F)F)c2)c2c(N)ncnc21
Outline: as §1

[6] = compound: Cn1cc(CNCC2CCN(c3ncc(C(=O)NO)cn3)CC2)c2ccccc21 [quisinostat]
Outline: as §1

[7] = compound: Cn1cncc1[C@@](N)(c1ccc(Cl)cc1)c1ccc2c(c1)c(-c1cccc(Cl)c1)cc(=O)n2C [tipifarnib]
Outline: as §1

[8] = compound: NC(=O)Nc1cc(-c2cccc(F)c2)sc1C(=O)N[C@H]1CCCNC1
Outline: as §1

[9] = compound: NC(=O)c1cnc(N[C@@H]2CCCC[C@@H]2N)nc1Nc1cccc(-n2nccn2)c1
Outline: as §1

[10] = compound: NC1(c2ccc(-c3nc4ccn5c(=O)[nH]nc5c4cc3-c3ccccc3)cc2)CCC1
Outline: as §1

[11] = compound: NCC(=O)Nc1ccc(-n2nc(C(F)(F)F)cc2-c2ccc3c(ccc4ccccc43)c2)cc1
Outline: as §1

[12] = compound: O=C(CCCCCCC(=O)Nc1ccccc1)NO [vorinostat]
Outline: as §1

[13] = compound: O=C(O)c1ccc2c(c1)nc(Nc1cccc(Cl)c1)c1ccncc12 [silmitasertib]
Outline: as §1

[14] = compound: O=C1NC(=O)C(c2cnc3ccccn23)=C1c1cn2c3c(cc(F)cc13)CN(C(=O)N1CCCCC1)CC2
Outline: as §1

[15] = compound: c1cn2cc(-c3ccc4cn[nH]c4c3)nc(Nc3ccc(N4CCOCC4)cc3)c2n1 [entospletinib]
Outline: as §1

Chain of UniProt Q96RT8 (Q96RT8 whole entry, looked up): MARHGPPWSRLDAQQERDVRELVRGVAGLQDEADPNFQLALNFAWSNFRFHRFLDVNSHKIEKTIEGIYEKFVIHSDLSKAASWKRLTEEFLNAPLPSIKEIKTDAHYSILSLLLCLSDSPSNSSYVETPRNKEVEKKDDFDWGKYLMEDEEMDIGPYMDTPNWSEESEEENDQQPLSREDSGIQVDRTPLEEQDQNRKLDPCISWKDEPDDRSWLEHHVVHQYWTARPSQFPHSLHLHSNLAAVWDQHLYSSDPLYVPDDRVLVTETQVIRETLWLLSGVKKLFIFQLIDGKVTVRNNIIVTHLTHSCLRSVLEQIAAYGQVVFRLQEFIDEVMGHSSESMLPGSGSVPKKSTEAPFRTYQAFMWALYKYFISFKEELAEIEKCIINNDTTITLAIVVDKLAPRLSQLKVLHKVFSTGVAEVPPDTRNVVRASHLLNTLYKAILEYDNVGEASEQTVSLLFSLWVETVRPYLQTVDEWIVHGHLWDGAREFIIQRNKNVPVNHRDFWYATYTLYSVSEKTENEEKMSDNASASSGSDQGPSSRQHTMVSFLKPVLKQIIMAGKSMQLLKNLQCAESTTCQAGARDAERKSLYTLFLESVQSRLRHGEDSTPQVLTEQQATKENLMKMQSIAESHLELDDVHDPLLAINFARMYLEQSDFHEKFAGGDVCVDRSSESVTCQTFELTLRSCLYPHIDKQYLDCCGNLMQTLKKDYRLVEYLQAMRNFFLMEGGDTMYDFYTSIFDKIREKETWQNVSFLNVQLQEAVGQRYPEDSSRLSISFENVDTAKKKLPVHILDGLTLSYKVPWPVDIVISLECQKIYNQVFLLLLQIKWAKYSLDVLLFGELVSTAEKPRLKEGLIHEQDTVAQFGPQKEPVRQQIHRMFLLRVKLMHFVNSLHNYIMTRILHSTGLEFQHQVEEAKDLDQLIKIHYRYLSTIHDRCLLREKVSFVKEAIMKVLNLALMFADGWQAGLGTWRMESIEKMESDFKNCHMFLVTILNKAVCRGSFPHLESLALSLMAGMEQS
Chain of UniProt P15884 (P15884 whole entry, looked up): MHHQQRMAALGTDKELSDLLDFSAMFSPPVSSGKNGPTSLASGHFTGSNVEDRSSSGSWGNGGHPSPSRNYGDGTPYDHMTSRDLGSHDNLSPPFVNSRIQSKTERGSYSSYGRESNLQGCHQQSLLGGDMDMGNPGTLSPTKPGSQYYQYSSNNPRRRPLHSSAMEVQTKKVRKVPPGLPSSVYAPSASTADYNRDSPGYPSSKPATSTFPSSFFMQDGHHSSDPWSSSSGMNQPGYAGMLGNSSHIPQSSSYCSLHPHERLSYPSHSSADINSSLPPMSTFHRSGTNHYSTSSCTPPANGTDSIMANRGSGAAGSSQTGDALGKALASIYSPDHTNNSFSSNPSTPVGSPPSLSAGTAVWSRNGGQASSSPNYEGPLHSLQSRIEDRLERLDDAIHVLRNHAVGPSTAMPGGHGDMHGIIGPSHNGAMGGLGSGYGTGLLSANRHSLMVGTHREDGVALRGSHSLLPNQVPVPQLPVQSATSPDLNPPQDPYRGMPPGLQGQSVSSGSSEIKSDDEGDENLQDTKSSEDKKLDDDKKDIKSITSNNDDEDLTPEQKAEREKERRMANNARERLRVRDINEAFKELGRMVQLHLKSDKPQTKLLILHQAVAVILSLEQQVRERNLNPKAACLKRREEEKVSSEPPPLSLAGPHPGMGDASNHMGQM
Chain of UniProt Q86SX3 (Q86SX3 whole entry, looked up): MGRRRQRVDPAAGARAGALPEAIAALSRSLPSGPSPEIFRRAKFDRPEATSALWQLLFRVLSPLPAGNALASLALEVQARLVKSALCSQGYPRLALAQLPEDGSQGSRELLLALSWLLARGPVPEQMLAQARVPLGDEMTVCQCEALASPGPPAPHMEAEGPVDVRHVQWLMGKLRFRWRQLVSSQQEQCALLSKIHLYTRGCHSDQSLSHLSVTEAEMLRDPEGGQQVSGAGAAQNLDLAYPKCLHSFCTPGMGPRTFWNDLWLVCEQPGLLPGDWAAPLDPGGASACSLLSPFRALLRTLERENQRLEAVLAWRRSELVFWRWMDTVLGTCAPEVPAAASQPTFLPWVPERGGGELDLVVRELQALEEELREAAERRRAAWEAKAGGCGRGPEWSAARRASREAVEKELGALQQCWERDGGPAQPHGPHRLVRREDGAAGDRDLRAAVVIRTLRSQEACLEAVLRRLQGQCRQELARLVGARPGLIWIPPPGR
Chain of UniProt Q12933 (Q12933 whole entry, looked up): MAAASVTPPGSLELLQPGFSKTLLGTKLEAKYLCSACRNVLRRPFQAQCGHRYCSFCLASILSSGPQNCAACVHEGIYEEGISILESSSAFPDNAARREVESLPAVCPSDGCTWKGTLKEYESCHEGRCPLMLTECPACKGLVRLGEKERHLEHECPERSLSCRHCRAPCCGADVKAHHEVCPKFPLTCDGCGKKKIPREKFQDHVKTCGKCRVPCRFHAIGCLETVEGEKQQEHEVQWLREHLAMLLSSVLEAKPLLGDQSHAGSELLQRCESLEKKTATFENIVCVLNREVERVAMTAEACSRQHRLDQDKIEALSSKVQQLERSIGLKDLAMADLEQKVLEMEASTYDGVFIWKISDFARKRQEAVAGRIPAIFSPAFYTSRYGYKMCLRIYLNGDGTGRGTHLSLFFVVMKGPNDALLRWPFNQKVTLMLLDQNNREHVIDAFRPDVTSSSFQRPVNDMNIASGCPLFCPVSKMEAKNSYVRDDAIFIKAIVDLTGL
Chain of UniProt Q86UE8 (Q86UE8 whole entry, looked up): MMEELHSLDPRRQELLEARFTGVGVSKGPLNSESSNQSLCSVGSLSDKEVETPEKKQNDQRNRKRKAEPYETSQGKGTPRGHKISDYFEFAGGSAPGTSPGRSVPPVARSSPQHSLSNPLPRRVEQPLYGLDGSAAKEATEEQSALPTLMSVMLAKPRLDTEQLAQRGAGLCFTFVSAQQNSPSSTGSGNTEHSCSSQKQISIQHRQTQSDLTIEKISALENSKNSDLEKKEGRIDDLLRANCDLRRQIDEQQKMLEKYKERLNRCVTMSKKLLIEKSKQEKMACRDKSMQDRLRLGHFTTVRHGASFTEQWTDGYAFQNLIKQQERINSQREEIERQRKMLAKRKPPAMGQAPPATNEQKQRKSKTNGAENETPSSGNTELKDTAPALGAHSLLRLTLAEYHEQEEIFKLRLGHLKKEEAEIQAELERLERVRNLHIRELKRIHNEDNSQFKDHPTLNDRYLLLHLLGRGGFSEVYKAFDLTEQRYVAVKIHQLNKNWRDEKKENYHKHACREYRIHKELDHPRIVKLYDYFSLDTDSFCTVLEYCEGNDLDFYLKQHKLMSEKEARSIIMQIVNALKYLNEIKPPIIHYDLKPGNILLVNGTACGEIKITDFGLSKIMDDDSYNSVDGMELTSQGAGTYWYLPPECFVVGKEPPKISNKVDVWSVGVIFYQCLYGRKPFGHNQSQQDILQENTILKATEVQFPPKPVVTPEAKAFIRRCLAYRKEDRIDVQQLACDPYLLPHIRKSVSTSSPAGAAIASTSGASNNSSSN
Chain of UniProt P04350 (P04350 whole entry, looked up): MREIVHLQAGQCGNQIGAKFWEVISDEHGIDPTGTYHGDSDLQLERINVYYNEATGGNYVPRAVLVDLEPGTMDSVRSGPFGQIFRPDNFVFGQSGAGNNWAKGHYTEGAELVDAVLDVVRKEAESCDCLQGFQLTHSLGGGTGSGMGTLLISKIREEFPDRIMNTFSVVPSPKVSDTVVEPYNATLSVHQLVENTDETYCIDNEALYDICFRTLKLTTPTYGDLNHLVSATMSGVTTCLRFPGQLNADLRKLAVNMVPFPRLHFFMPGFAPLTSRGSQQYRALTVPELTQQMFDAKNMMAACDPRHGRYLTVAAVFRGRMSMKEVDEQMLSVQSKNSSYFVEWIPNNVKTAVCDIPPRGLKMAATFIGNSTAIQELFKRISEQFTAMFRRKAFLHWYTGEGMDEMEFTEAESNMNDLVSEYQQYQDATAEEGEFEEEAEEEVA
Chain of UniProt P21580 (P21580 whole entry, looked up): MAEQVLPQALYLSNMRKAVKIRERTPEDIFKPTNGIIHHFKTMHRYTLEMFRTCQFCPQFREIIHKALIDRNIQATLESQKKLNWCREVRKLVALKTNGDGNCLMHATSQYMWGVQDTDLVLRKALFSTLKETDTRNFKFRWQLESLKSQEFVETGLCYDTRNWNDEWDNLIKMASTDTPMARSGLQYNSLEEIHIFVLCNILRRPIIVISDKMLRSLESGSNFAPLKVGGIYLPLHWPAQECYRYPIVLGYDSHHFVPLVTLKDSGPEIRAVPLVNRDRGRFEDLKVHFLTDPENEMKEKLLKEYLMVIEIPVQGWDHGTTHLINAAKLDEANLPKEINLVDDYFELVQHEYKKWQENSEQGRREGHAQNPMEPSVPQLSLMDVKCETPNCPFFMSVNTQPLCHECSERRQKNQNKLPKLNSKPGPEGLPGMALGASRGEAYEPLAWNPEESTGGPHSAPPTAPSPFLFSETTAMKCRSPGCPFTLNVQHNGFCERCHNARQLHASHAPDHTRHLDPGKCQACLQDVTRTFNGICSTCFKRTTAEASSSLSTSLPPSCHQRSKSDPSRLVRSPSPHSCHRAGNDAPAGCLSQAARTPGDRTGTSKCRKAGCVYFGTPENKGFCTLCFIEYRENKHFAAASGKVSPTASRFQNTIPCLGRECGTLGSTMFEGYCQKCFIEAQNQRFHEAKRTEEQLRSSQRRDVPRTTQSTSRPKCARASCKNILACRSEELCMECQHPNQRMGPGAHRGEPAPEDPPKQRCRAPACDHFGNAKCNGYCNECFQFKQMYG
Chain of UniProt Q15628 (Q15628 whole entry, looked up): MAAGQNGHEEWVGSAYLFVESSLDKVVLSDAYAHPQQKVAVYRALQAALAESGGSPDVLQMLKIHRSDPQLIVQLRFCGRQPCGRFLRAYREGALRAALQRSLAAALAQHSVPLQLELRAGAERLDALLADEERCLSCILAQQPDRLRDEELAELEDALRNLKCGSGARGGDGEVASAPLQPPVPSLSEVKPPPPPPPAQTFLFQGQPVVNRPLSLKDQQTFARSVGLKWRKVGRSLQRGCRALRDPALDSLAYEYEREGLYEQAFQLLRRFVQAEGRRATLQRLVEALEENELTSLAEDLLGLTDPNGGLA

Row | Target | log2 fold change [1] | log2 fold change [2] | log2 fold change [3] | log2 fold change [4] | log2 fold change [5] | log2 fold change [6] | log2 fold change [7] | log2 fold change [8] | log2 fold change [9] | log2 fold change [10] | log2 fold change [11] | log2 fold change [12] | log2 fold change [13] | log2 fold change [14] | log2 fold change [15]
1 | TCP11L1 (UniProt Q9NUJ3) | 0.062 | -0.114 | -0.034 | -0.035 | 0.01 | -0.055 | -0.003 | 0.051 | -0.022 | 0.028 | 0 | -0.317 (active) | -0.043 | 0.006 | 0.019
2 | TUBGCP5 (UniProt Q96RT8) | 0.024 | 0.04 | 0.119 | 0.048 | -0.094 | 0.203 | 0.012 | 0.077 | -0.68 (active) | – | -0.029 | – | – | 0.042 | -0.105
3 | TEDC1 (UniProt Q86SX3) | 0.015 | -0.016 | 0.087 | -0.038 | 0.05 | 0.161 | -0.049 | -0.074 | 0.104 | -0.022 | – | -0.356 (active) | 0.068 | -0.012 | -0.032
4 | TRADD (UniProt Q15628) | 0.009 | -0.02 | 0.065 | -0.013 | -0.002 | -0.018 | 0.053 | 0.044 | 0.01 | 0.041 | 0.034 | -0.284 | 0.021 | -0.029 | 0.059
5 | TMEM164 (UniProt Q5U3C3) | 0.06 | -0.009 | -0.087 | 0.162 | -0.041 | -0.404 | -0.055 | 0.1 | 0.083 | -0.036 | 0.098 | 0.463 | -0.079 | 0.274 | 0.059
6 | TNFAIP3 (UniProt P21580) | 0.038 | -0.01 | -0.002 | -0.04 | 0.033 | 0.008 | -0.068 | 0.025 | 0.01 | 0.003 | – | -0.12 | -0.003 | 0.004 | 0.044
7 | TCF4 (UniProt P15884) | -0.004 | -0.139 | 0.077 | -0.057 | 0.01 | 0.161 | -0.147 | 0.064 | 0.016 | – | – | – | – | 0.078 | -0.074
8 | U2AF1L5 (UniProt P0DN76) | -0.033 | 0.061 | -0.012 | 0.077 | 0.026 | – | -0.01 | – | 0.009 | -0.022 | – | -0.363 | -0.069 | – | 0.016
9 | TUBB4A (UniProt P04350) | 0.027 | -0.026 | 0.003 | -0.023 | 0.067 | -0.196 | 0.027 | 0.085 | 0.011 | 0.023 | – | -0.448 (active) | 0.065 | 0.095 | -0.056
10 | TRAF2 isoform 2 (UniProt Q12933) | -0.02 | 0.008 | -0.024 | 0.042 | 0.01 | -0.024 | 0.005 | -0.016 | 0.001 | -0.016 | 0.014 | -0.269 (active) | 0.024 | 0.031 | 0.005
11 | TLK2 isoform 2 (UniProt Q86UE8) | -0.008 | 0.243 | -0.004 | 0.162 | 0.007 | -0.099 | 0.005 | 0.073 | 0.048 | -0.035 | 0.019 | -0.24 | 0.057 | 0.118 | -0.135
